PubChem BioAssay (NCI)
About 83,000 compounds went through this panel and 20% of them were active in at least one assay; those are over-represented in the sample as a whole.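 Values shown are percent growth following 48 h exposure of cells in 96-well plates to a single concentration of compound; below 10 was considered active.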 Values without a mark were called inactive. The source made the active and inactive calls.

The compounds below were run on DU-145 prostate (assay: NCI-60 one-dose screen, 48 h (100 = growth as untreated, 0 = no growth, -100 = all killed)). Conditions: 10 µM unless noted.

| SMILES | growth |
| --- | --- |
| CC(=O)O[C@H]1C(=O)[C@@]2(C)[C@H]([C@H](OC(=O)c3ccccc3)[C@]3(O)C[C@H](OC(=O)[C@H](OC(=O)OCC4COC(C)(C)O4)[C@@H](NC(=O)c4ccccc4)c4ccccc4)C(C)=C1C3(C)C)[C@]1(OC(C)=O)CO[C@@H]1C[C@@H]2O (stereo partly drawn) | 22.9% |
| CC[C@H](C)[C@H](NC(=O)C12CC(NC(C)=O)(C1)C2)C(=O)N(C)[C@H](C[C@@H](OC(C)=O)c1nc(C(=O)N[C@@H](Cc2ccccc2)C[C@H](C)C(=O)OC)cs1)C(C)C | 0.412% (active) |
| CCn1cnc2c(Nc3cccc(Cl)c3)nc(N[C@@H]3CCCC[C@@H]3N)nc21 | 6.73% (active) |
| O=C(O)C1C(C(=O)O)C2(Cl)C(Cl)=C(Cl)C1(Cl)C2(Cl)Cl.[Hg] (stereo not drawn) | 96.7% |
| CC[C@H](C)[C@H](NC(=O)[C@H]1CCCCN1C)C(=O)N(C)[C@H](C[C@@H](OC(C)=O)c1nc(C(=O)N[C@@H](Cc2ccccc2)C[C@H](C)C(=O)OC)cs1)C(C)C | 1.75% (active) |
| CN1C(=O)C(=Cc2cn(CCCCCCn3c4ccccc4c(=O)c4ccccc43)c3ccccc23)C(=O)N(C)C1=O | 105% |
| CC(C)(C)C(=O)OCOP(=O)(OCOC(=O)C(C)(C)C)C1CCCN(O)C1=O (stereo not drawn) | 20% |
| COC(=O)[C@@H](C)C[C@H](Cc1ccc2ccccc2c1)NC(=O)c1csc([C@@H](C[C@H](C(C)C)N(C)C(=O)[C@@H](NC(=O)[C@H]2CCCCN2C)C(C)C)OC(C)=O)n1 | 46.6% |
